Laboratory results taken from PubChem BioAssay (NCI).
The panel holds about 83,000 compounds, 20% with a hit somewhere; the sample as a whole holds those more often.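 Single-dose data. Exposure time 48 hours. Values below 10 considered active.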 A number with no mark means an inactive call. Activity calls are given as the source filed them.

Columns and labels:
Assay in all cases: NCI-60 one-dose screen, 48 h (100 = growth as untreated, 0 = no growth, -100 = all killed)
Conditions in all cases: 10 µM unless noted
MOLT-4 leukemia = tested on: MOLT-4 leukemia
RPMI-8226 leukemia = tested on: RPMI-8226 leukemia
OVCAR-8 ovarian = tested on: OVCAR-8 ovarian
OVCAR-5 ovarian = tested on: OVCAR-5 ovarian
OVCAR-4 ovarian = tested on: OVCAR-4 ovarian
SK-OV-3 ovarian = tested on: SK-OV-3 ovarian
OVCAR-3 ovarian = tested on: OVCAR-3 ovarian
HS 578T breast = tested on: HS 578T breast
SR leukemia = tested on: SR leukemia
IGROV1 ovarian = tested on: IGROV1 ovarian

**Q.** What does the source list for `C/C1=C/C(=O)O[C@@H]2C[C@@H](CC[C@H](C)/C=C\C=C\CC1)O[C@@](O)([C@@H]1CSC(=O)N1CO)C2`?
**A.** growth (MOLT-4 leukemia): 33.4%; growth (RPMI-8226 leukemia): 50.7%; growth (OVCAR-8 ovarian): 42.8%; growth (OVCAR-5 ovarian): -3.16% (active); growth (OVCAR-4 ovarian): 20.4%; growth (SK-OV-3 ovarian): -14.1% (active); growth (OVCAR-3 ovarian): -7.34% (active); growth (HS 578T breast): -48.7% (active)

**Q.** For `CN(C)C(=O)Oc1ccccc1`, which growth (SR leukemia) is on record?
**A.** 109%

**Q.** What about the growth (RPMI-8226 leukemia) of the same compound?
**A.** 104%

**Q.** What about the growth (OVCAR-8 ovarian) of the same compound?
**A.** 102%

**Q.** What about the growth (OVCAR-5 ovarian) of the same compound?
**A.** 82.4%

**Q.** What about the growth (OVCAR-4 ovarian) of the same compound?
**A.** 101%

**Q.** And the growth (SK-OV-3 ovarian)?
**A.** 103%

**Q.** And the growth (IGROV1 ovarian)?
**A.** 108%

**Q.** And the growth (OVCAR-3 ovarian)?
**A.** 120%

**Q.** Which growth (SR leukemia) does the source give for `CC[C@H](C)[C@H](NC(=O)[C@H]1CCCCN1C)C(=O)N(C)[C@H](C[C@@H](OC(C)=O)c1nc(C(=O)N[C@@H](Cc2ccccc2)C[C@H](C)C(=O)OC)cs1)C(C)C` here?
**A.** -7.13% (active)

**Q.** What about the growth (RPMI-8226 leukemia) of the same compound?
**A.** 27.5%

**Q.** What about the growth (OVCAR-8 ovarian) of the same compound?
**A.** 16.4%

**Q.** And the growth (OVCAR-5 ovarian)?
**A.** 58.1%

**Q.** What about the growth (SK-OV-3 ovarian) of the same compound?
**A.** 41%

**Q.** And the growth (IGROV1 ovarian)?
**A.** 25.9%

**Q.** And the growth (OVCAR-3 ovarian)?
**A.** -0.916% (active)

**Q.** What about the growth (HS 578T breast) of the same compound?
**A.** 33.8%

**Q.** Which results are given for `CC(C)[C@]12O[C@H]1[C@@H]1O[C@]13[C@]1(O[C@H]1C[C@H]1c4c(C(=O)c5ccccc5)oc(OC(=O)c5ccccc5)c4CC[C@@]13C)[C@@H]2O`?
**A.** growth (OVCAR-8 ovarian): 6.13% (active); growth (OVCAR-5 ovarian): 15.2%; growth (OVCAR-4 ovarian): 21.3%; growth (SK-OV-3 ovarian): 27.3%; growth (IGROV1 ovarian): -33% (active); growth (OVCAR-3 ovarian): -57.5% (active); growth (HS 578T breast): -30.6% (active)

**Q.** What does the source list for `COc1ccc(/C=C\c2cc(OC)c(OC)c(OC)c2)cc1NS(=O)(=O)c1ccc(Cl)cc1`?
**A.** growth (SR leukemia): 51.4%; growth (RPMI-8226 leukemia): 64.3%; growth (OVCAR-8 ovarian): 78.5%; growth (OVCAR-5 ovarian): 83.4%; growth (OVCAR-4 ovarian): 55%; growth (SK-OV-3 ovarian): 81.9%; growth (IGROV1 ovarian): 61.9%; growth (OVCAR-3 ovarian): 76.6%; growth (HS 578T breast): 67.8%

**Q.** Which growth (SR leukemia) does the source give for `CC(=O)ONc1ccc([N+](=O)[O-])c(C(F)(F)F)c1` here?
**A.** 103%

**Q.** What about the growth (RPMI-8226 leukemia) of the same compound?
**A.** 93.9%

**Q.** What about the growth (OVCAR-8 ovarian) of the same compound?
**A.** 109%

**Q.** And the growth (OVCAR-5 ovarian)?
**A.** 103%

**Q.** And the growth (SK-OV-3 ovarian)?
**A.** 94.7%

**Q.** And the growth (IGROV1 ovarian)?
**A.** 107%

**Q.** What about the growth (OVCAR-3 ovarian) of the same compound?
**A.** 104%

**Q.** What about the growth (HS 578T breast) of the same compound?
**A.** 90.7%

**Q.** Which results are given for `Fc1ccc(N2COOC3(OOC2)C2CC4CC(C2)CC3C4)cc1`?
**A.** growth (SR leukemia): -19.2% (active); growth (RPMI-8226 leukemia): 95.4%; growth (OVCAR-8 ovarian): 86.7%; growth (OVCAR-5 ovarian): 98.6%; growth (OVCAR-4 ovarian): 101%; growth (SK-OV-3 ovarian): 105%; growth (IGROV1 ovarian): 16.5%; growth (OVCAR-3 ovarian): 97%; growth (HS 578T breast): 109%

**Q.** For `Nc1cc2nc3ccccc3nc2cc1N`, which growth (SR leukemia) is on record?
**A.** 82.4%

**Q.** What about the growth (RPMI-8226 leukemia) of the same compound?
**A.** 80%

**Q.** And the growth (OVCAR-8 ovarian)?
**A.** 83%

**Q.** And the growth (OVCAR-5 ovarian)?
**A.** 99.9%

**Q.** What about the growth (SK-OV-3 ovarian) of the same compound?
**A.** 82.3%

**Q.** What about the growth (IGROV1 ovarian) of the same compound?
**A.** 96%

**Q.** And the growth (OVCAR-3 ovarian)?
**A.** 92.1%

**Q.** What about the growth (HS 578T breast) of the same compound?
**A.** 76.8%

**Q.** `O=C1C=C2C(=CCOC2O)O1` (stereo unspecified) was tested. Which growth (RPMI-8226 leukemia) did it give?
**A.** -19.1% (active)

**Q.** What about the growth (OVCAR-8 ovarian) of the same compound?
**A.** -21.5% (active)

**Q.** What about the growth (OVCAR-5 ovarian) of the same compound?
**A.** 41.5%

**Q.** What about the growth (OVCAR-4 ovarian) of the same compound?
**A.** 25.4%

**Q.** What about the growth (SK-OV-3 ovarian) of the same compound?
**A.** 100%

**Q.** What about the growth (IGROV1 ovarian) of the same compound?
**A.** 42.9%

**Q.** And the growth (OVCAR-3 ovarian)?
**A.** -78.6% (active)

**Q.** And the growth (HS 578T breast)?
**A.** 50%

**Q.** `CC(C)COC(C[N+](=O)[O-])C(Cl)(Cl)Cl` (stereo unspecified) was tested. Which growth (SR leukemia) did it give?
**A.** 94.7%

**Q.** And the growth (RPMI-8226 leukemia)?
**A.** 116%

**Q.** And the growth (OVCAR-8 ovarian)?
**A.** 101%

**Q.** What about the growth (OVCAR-5 ovarian) of the same compound?
**A.** 109%

**Q.** What about the growth (OVCAR-4 ovarian) of the same compound?
**A.** 101%

**Q.** And the growth (SK-OV-3 ovarian)?
**A.** 106%

**Q.** And the growth (IGROV1 ovarian)?
**A.** 103%

**Q.** What about the growth (OVCAR-3 ovarian) of the same compound?
**A.** 115%

**Q.** What about the growth (HS 578T breast) of the same compound?
**A.** 119%

**Q.** What does the source list for `N#Cc1c(Br)n(C2OC(CO)C(O)C2O)c2ncnc(N)c12` (stereo unspecified)?
**A.** growth (OVCAR-8 ovarian): 35.2%; growth (OVCAR-5 ovarian): 95.5%; growth (OVCAR-4 ovarian): 75.3%; growth (SK-OV-3 ovarian): 78.3%; growth (IGROV1 ovarian): -35.1% (active); growth (HS 578T breast): 39.5%

**Q.** Which growth (SR leukemia) does the source give for `NC(=S)c1cn(C2OC(CO)C(O)C2O)c2ncnc(N)c12` (stereo unspecified) here?
**A.** -50.4% (active)

**Q.** What about the growth (RPMI-8226 leukemia) of the same compound?
**A.** -39.8% (active)

**Q.** And the growth (OVCAR-8 ovarian)?
**A.** 3.53% (active)

**Q.** What about the growth (OVCAR-5 ovarian) of the same compound?
**A.** -29.6% (active)

**Q.** What about the growth (OVCAR-4 ovarian) of the same compound?
**A.** -7.48% (active)

**Q.** What about the growth (SK-OV-3 ovarian) of the same compound?
**A.** 17%

**Q.** And the growth (IGROV1 ovarian)?
**A.** 0.391% (active)

**Q.** And the growth (OVCAR-3 ovarian)?
**A.** -26.2% (active)

**Q.** And the growth (HS 578T breast)?
**A.** -25.4% (active)

**Q.** `CC1=C(CCCOC(=O)CN)C2=C(C)C3(CC3)[C@@](C)(O)C(=O)C2=C1` was tested. Which growth (SR leukemia) did it give?
**A.** 94.7%

**Q.** And the growth (RPMI-8226 leukemia)?
**A.** 88.8%

**Q.** What about the growth (OVCAR-8 ovarian) of the same compound?
**A.** 73.8%

**Q.** And the growth (OVCAR-5 ovarian)?
**A.** 114%

**Q.** What about the growth (OVCAR-4 ovarian) of the same compound?
**A.** 85%

**Q.** And the growth (SK-OV-3 ovarian)?
**A.** 51.3%

**Q.** What about the growth (IGROV1 ovarian) of the same compound?
**A.** 32.8%

**Q.** What about the growth (OVCAR-3 ovarian) of the same compound?
**A.** 101%

**Q.** And the growth (HS 578T breast)?
**A.** 93.9%

**Q.** Which growth (SR leukemia) does the source give for `Nc1c(F)cc(-c2nc3cc(F)ccc3[se]2)cc1Br` here?
**A.** 15.7%

**Q.** What about the growth (RPMI-8226 leukemia) of the same compound?
**A.** 35.1%

**Q.** And the growth (OVCAR-8 ovarian)?
**A.** 93.1%

**Q.** And the growth (OVCAR-5 ovarian)?
**A.** 8.24% (active)

**Q.** What about the growth (OVCAR-4 ovarian) of the same compound?
**A.** 30.1%

**Q.** What about the growth (SK-OV-3 ovarian) of the same compound?
**A.** 39.7%

**Q.** What about the growth (IGROV1 ovarian) of the same compound?
**A.** 5.47% (active)

**Q.** And the growth (OVCAR-3 ovarian)?
**A.** 40.8%

**Q.** What about the growth (HS 578T breast) of the same compound?
**A.** 96.6%

**Q.** `COc1ccc(/C=C\c2cc(OC)c(OC)c(OC)c2)c(NS(=O)(=O)c2ccc(F)cc2)c1O` was tested. Which growth (SR leukemia) did it give?
**A.** 19%

**Q.** And the growth (RPMI-8226 leukemia)?
**A.** 23.3%

**Q.** And the growth (OVCAR-8 ovarian)?
**A.** 22.5%

**Q.** What about the growth (OVCAR-5 ovarian) of the same compound?
**A.** 40.4%

**Q.** And the growth (OVCAR-4 ovarian)?
**A.** 29.3%

**Q.** And the growth (SK-OV-3 ovarian)?
**A.** 12.4%

**Q.** And the growth (IGROV1 ovarian)?
**A.** 28.3%

**Q.** And the growth (OVCAR-3 ovarian)?
**A.** -37.8% (active)

**Q.** What about the growth (HS 578T breast) of the same compound?
**A.** 25.3%

**Q.** With `COC(=O)CCC1=C(C)c2cc3[n-]c(cc4nc(cc5[n-]c(cc1n2)c(CCC(=O)OC)c5C)C=C4C)cc3C.[Cd+2]` as the compound, how does the growth (RPMI-8226 leukemia) read?
**A.** -1.53% (active)

**Q.** And the growth (OVCAR-8 ovarian)?
**A.** 68.7%

**Q.** And the growth (OVCAR-5 ovarian)?
**A.** 103%

**Q.** And the growth (OVCAR-4 ovarian)?
**A.** 37.7%

**Q.** What about the growth (SK-OV-3 ovarian) of the same compound?
**A.** 83.5%

**Q.** What about the growth (IGROV1 ovarian) of the same compound?
**A.** 35.1%

**Q.** And the growth (OVCAR-3 ovarian)?
**A.** -58.1% (active)

**Q.** And the growth (HS 578T breast)?
**A.** 39.8%

**Q.** With `CCOC(=O)N1CC1` as the compound, how does the growth (SR leukemia) read?
**A.** -20.9% (active)

**Q.** And the growth (RPMI-8226 leukemia)?
**A.** 91.2%

**Q.** And the growth (OVCAR-8 ovarian)?
**A.** 101%

**Q.** And the growth (OVCAR-5 ovarian)?
**A.** 97.1%

**Q.** What about the growth (OVCAR-4 ovarian) of the same compound?
**A.** 93.1%

**Q.** What about the growth (SK-OV-3 ovarian) of the same compound?
**A.** 111%

**Q.** And the growth (IGROV1 ovarian)?
**A.** 93.5%

**Q.** What about the growth (OVCAR-3 ovarian) of the same compound?
**A.** 111%

**Q.** And the growth (HS 578T breast)?
**A.** 112%
